Measured values as given in PubChem BioAssay AID1159580 (chemical genetic matrix, 2015).
About 2,000 (36%) of roughly 5,500 compounds were called active. Not shown: some 18% with an inconclusive outcome. Cut-off read from the data, not from the text of the source: active = normalized growth mostly below about 0.91 (no sharp cut-off); inconclusive = no clear call, values can overlap the other calls; inactive = mostly above about 0.92. This is one part of the list.

Experiment: chemical genetic growth profiling, strain panel (AID 1159580);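 note: tested at 20 µM; growth read once vehicle control cultures reached saturation at 30 °C; 1 = growth at the plate median or of vehicle wells; lower values mean less growth of the strain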
Conditions: growth OD

Measured: normalized growth

COc1cc2c(cc1OC)C(=O)OC2
inactive: S. cerevisiae deletion strains, locus YJR075W, strain HOC1, stronger effect = lower value 1.01 | S. cerevisiae deletion strains, locus YKL009W, strain mrt4, stronger effect = lower value 1.05 | S. cerevisiae deletion strains, locus YKL068W, stronger effect = lower value 1 | S. cerevisiae deletion strains, locus YKL085W, strain MDH1 (second series), stronger effect = lower value 1.01 | S. cerevisiae deletion strains, locus YKL085W, strain MDH1, stronger effect = lower value 1.01 | S. cerevisiae deletion strains, locus YKL160W, strain elf1, stronger effect = lower value 0.994 | S. cerevisiae deletion strains, locus YKL190W, strain CNB1, stronger effect = lower value 1 | S. cerevisiae deletion strains, locus YKR001C, strain vps1, stronger effect = lower value 1.01 | S. cerevisiae deletion strains, locus YKR026C, strain gcn3, stronger effect = lower value 0.992 | S. cerevisiae deletion strains, locus YKR091W, strain srl3, stronger effect = lower value 0.996 | S. cerevisiae deletion strains, locus YLL001W, strain dnm1, stronger effect = lower value 0.996 | S. cerevisiae deletion strains, locus YLL026W, stronger effect = lower value 0.991 | S. cerevisiae deletion strains, locus YLL041C, strain sdh2, stronger effect = lower value 1 | S. cerevisiae deletion strains, locus YLR027C, strain aat2, stronger effect = lower value 1 | S. cerevisiae deletion strains, locus YLR039C, strain RIC1, stronger effect = lower value 1.02 | S. cerevisiae deletion strains, locus YLR058C, strain SHM2, stronger effect = lower value 1.01 | S. cerevisiae deletion strains, locus YLR102C, strain apc9, stronger effect = lower value 1 | S. cerevisiae deletion strains, locus YLR113W, strain HOG1, stronger effect = lower value 0.971 | S. cerevisiae deletion strains, locus YLR221C, strain rsa3, stronger effect = lower value 1.01 | S. cerevisiae deletion strains, locus YLR258W, strain gsy2, stronger effect = lower value 0.992 | S. cerevisiae deletion strains, locus YLR262C, strain YPT6 (second series), stronger effect = lower value 1.02 | S. cerevisiae deletion strains, locus YLR262C, strain YPT6, stronger effect = lower value 1.02 | S. cerevisiae deletion strains, locus YLR268W, strain sec22, stronger effect = lower value 0.979 | S. cerevisiae deletion strains, locus YLR320W, strain mms22, stronger effect = lower value 0.995 | S. cerevisiae deletion strains, locus YLR330W, strain CHS5, stronger effect = lower value 1.01 | S. cerevisiae deletion strains, locus YLR342W, strain FKS1 (second series), stronger effect = lower value 1.07 | S. cerevisiae deletion strains, locus YLR342W, strain FKS1, stronger effect = lower value 0.999 | S. cerevisiae deletion strains, locus YLR357W, strain rsc2, stronger effect = lower value 0.96 | S. cerevisiae deletion strains, locus YLR370C, strain arc18, stronger effect = lower value 0.997 | S. cerevisiae deletion strains, locus YLR371W, strain rom2, stronger effect = lower value 1.01 | S. cerevisiae deletion strains, locus YLR384C, strain iki3, stronger effect = lower value 0.988 | S. cerevisiae deletion strains, locus YLR418C, strain cdc73, stronger effect = lower value 0.925 | S. cerevisiae deletion strains, locus YML016C, strain PPZ1, stronger effect = lower value 1 | S. cerevisiae deletion strains, locus YML032C, strain rad52, stronger effect = lower value 1.01 | S. cerevisiae deletion strains, locus YML120C, strain ndi1, stronger effect = lower value 1.01 | S. cerevisiae deletion strains, locus YML124C, strain tub3, stronger effect = lower value 0.994 | S. cerevisiae deletion strains, locus YMR058W, strain fet3, stronger effect = lower value 0.999 | S. cerevisiae deletion strains, locus YMR078C, strain ctf18, stronger effect = lower value 1 | S. cerevisiae deletion strains, locus YMR125W, strain sto1, stronger effect = lower value 0.984 | S. cerevisiae deletion strains, locus YMR129W, stronger effect = lower value 0.992 | S. cerevisiae deletion strains, locus YMR205C, strain PFK2, stronger effect = lower value 1.01 | S. cerevisiae deletion strains, locus YMR223W, strain ubp8, stronger effect = lower value 1.02 | S. cerevisiae deletion strains, locus YMR231W, strain pep5, stronger effect = lower value 0.99 | S. cerevisiae deletion strains, locus YMR263W, strain SAP30, stronger effect = lower value 0.994 | S. cerevisiae deletion strains, locus YMR307W, strain GAS1, stronger effect = lower value 1.09 | S. cerevisiae deletion strains, locus YNL067W, strain RPL9B, stronger effect = lower value 0.997 | S. cerevisiae deletion strains, locus YNL071W, strain lat1, stronger effect = lower value 0.995 | S. cerevisiae deletion strains, locus YNL128W, strain TEP1, stronger effect = lower value 0.99 | S. cerevisiae deletion strains, locus YNL153C, strain GIM3, stronger effect = lower value 0.978 | S. cerevisiae deletion strains, locus YNL183C, strain NPR1, stronger effect = lower value 0.987 | S. cerevisiae deletion strains, locus YNL209W, strain ssb2, stronger effect = lower value 0.979 | S. cerevisiae deletion strains, locus YNL233W, strain BNI4, stronger effect = lower value 0.992 | S. cerevisiae deletion strains, locus YNL248C, strain rpa49, stronger effect = lower value 0.978 | S. cerevisiae deletion strains, locus YNL250W, strain rad50, stronger effect = lower value 0.995 | S. cerevisiae deletion strains, locus YNL271C, strain bni1, stronger effect = lower value 1 | S. cerevisiae deletion strains, locus YNL298W, strain CLA4, stronger effect = lower value 1.02 | S. cerevisiae deletion strains, locus YNL307C, strain MCK1, stronger effect = lower value 1.02 | S. cerevisiae deletion strains, locus YNL322C, strain KRE1 (second series), stronger effect = lower value 0.996 | S. cerevisiae deletion strains, locus YNL322C, strain KRE1, stronger effect = lower value 1.01 | S. cerevisiae deletion strains, locus YNR049C, strain mso1, stronger effect = lower value 1 | S. cerevisiae deletion strains, locus YNR052C, strain pop2, stronger effect = lower value 1.01 | S. cerevisiae deletion strains, locus YOL006C, strain TOP1, stronger effect = lower value 0.996 | S. cerevisiae deletion strains, locus YOL012C, strain htz1 0.744 | S. cerevisiae deletion strains, locus YOL147C, strain pex11, stronger effect = lower value 1 | S. cerevisiae deletion strains, locus YOR001W, strain rrp6, stronger effect = lower value 0.993 | S. cerevisiae deletion strains, locus YOR061W, strain CKA2, stronger effect = lower value 1 | S. cerevisiae deletion strains, locus YOR069W, strain VPS5, stronger effect = lower value 1.01 | S. cerevisiae deletion strains, locus YOR070C, strain gyp1, stronger effect = lower value 0.984 | S. cerevisiae deletion strains, locus YOR080W, strain dia2, stronger effect = lower value 1.01 | S. cerevisiae deletion strains, locus YOR083W, strain WHI5, stronger effect = lower value 0.996 | S. cerevisiae deletion strains, locus YOR106W, strain vam3, stronger effect = lower value 0.99 | S. cerevisiae deletion strains, locus YOR136W, strain idh2, stronger effect = lower value 1 | S. cerevisiae deletion strains, locus YOR144C, strain elg1, stronger effect = lower value 1 | S. cerevisiae deletion strains, locus YOR184W, strain ser1, stronger effect = lower value 1.04 | S. cerevisiae deletion strains, locus YOR231W, strain MKK1, stronger effect = lower value 0.991 | S. cerevisiae deletion strains, locus YOR265W, strain rbl2, stronger effect = lower value 1.01 | S. cerevisiae deletion strains, locus YOR270C, strain vph1, stronger effect = lower value 0.971 | S. cerevisiae deletion strains, locus YOR290C, strain snf2, stronger effect = lower value 1.01 | S. cerevisiae deletion strains, locus YOR316C, strain cot1, stronger effect = lower value 1.01 | S. cerevisiae deletion strains, locus YPL051W, strain arl3, stronger effect = lower value 0.994 | S. cerevisiae deletion strains, locus YPL055C, strain LGE1, stronger effect = lower value 0.973 | S. cerevisiae deletion strains, locus YPL078C, strain atp4, stronger effect = lower value 1.01 | S. cerevisiae deletion strains, locus YPL106C, strain sse1, stronger effect = lower value 0.901 | S. cerevisiae deletion strains, locus YPL240C, strain hsp82, stronger effect = lower value 0.988 | S. cerevisiae deletion strains, locus YPL241C, strain CIN2, stronger effect = lower value 1 | S. cerevisiae deletion strains, locus YPL256C, strain CLN2, stronger effect = lower value 1 | S. cerevisiae deletion strains, locus YPR119W, strain clb2, stronger effect = lower value 0.995 | S. cerevisiae deletion strains, locus YPR141C, strain kar3, stronger effect = lower value 1 | S. cerevisiae deletion strains, locus YPR163C, strain tif3, stronger effect = lower value 0.989 | S. cerevisiae deletion strains, locus YPR167C, strain met16, stronger effect = lower value 1 | S. cerevisiae deletion strains, strain wtn01, stronger effect = lower value 1 | S. cerevisiae strains, strain wild type, stronger effect = lower value 1.01
